# Results from PubChem BioAssay (EPA / NIEHS).
# Activity calls are given as the source filed them. How the source made its calls: active means hit-call score of the fitted dose curve at least 0.9, where 1 is the maximum; inactive means score below 0.9.
# Read-out: Tumor necrosis factor receptor superfamily member 6 (Homo sapiens) (UniProt P25445)
# Experiment: LTEA_HepaRG_FAS: Life Technologies and Expression Analysis (LTEA) Assay for Fas cell surface death receptor (FAS) using HepaRG (AID 2283447)
# Details: mRNA level, 48 h; actives raise or lower the signal
# Method: LTEA_HepaRG is a cell based, multiplexed-readout assay that uses HepaRG, a human liver cell line, with measurements taken at 48 hours after chemical dosing on a 96-well plate.LTEA_HepaRG_FAS is one of 102 assay component(s) measured in the LTEA HepaRG cell culture assay. It is a marker of Cell proliferation, survival, death.Data from the assay component LTEA_HepaRG_FAS was analyzed into 1 endpoint. This assay endpoint, LTEA_HepaRG_FAS, was analyzed with bidirectional fitting relative to DMSO as the negative control and baseline of activity. Using a type of inducible reporter, measures of mRNA induction for gain or loss-of-signal activity can be used to understand regulation of transcription factor activity. To generalize the intended target to other relatable targets, this assay endpoint is annotated to the cytokine receptor intended target family, where the subfamily is TNF receptor.
# A total of 1060 chemcials from the ToxCast library were tested in eight-point concentration-response experiments. Cell culture and cytotoxicity assays were conducted at Thermo Fisher Scientific's Custom Services facility (Madison, WI). A single lot of human HepaRG cells (Thermo Fisher Scientific, Frederick, MD) was used for the cell culture experiments. 96-well format collagen type I coated plates of human HepaRG cells were prepared using established methods. Briefly, cryopreserved HepaRG cells were thawed, plated at a density of approximately 100,000 cells/well in HepaRG Thaw, Plate, and General Purpose media (HPRG770, Thermo Fisher Scientific), and incubated for 48 hours. 0.5% DMSO was selected as vehicle control to balance the requisite need of DMSO in HepaRG cultures to maintain differentiation (for example, baseline metabolism, proportions of hepatocytes vs. cholangiocytes), while enabling further hepatic receptor pathway activation (for example, PXR and CAR) in response to chemical exposure. 48 hours after plating, the culture medium was replaced with HepaRG Serum-Free Incudtion Media. Cells were exposed to each test chemical in duplicate and maintained in CO2 incubators for another 48 hours. Chemical plates were thawed to room temperature and 200x concentrations of treatment groups were prepared. 8-point conentration-reponse curves were made with the highest exposure at 100 uM, followed by half-log dilutions, all in 0.5% DMSO. Each test plate contained variouse controls, induction positive controls (1mM phenobarbital), cytotoxicity positive controls ([…] aflatoxin B1), vehicle controls (0.5% DMSO), and total lysis controls (0.5% DMSO). Cell morphology images were taken using an Essen IncuCyte FLR automated microscope, with six 96-well plates imaged in about 24 minutes. Images were captured and exported and JPEG files. Spent culture media was transfered to black-well plates for the LDH assay, and remaining media was sorted at -80 C for later use. Cells were treated with RLT buffer and frozen until shipped for gene expression analysis. Total RNA was isolated from the cell suspension in 75 uL of Buffer RLT (Qiagen, Germantown, MD 20874) by Quintiles/Expression Analysis (Durham, NC) using a custom isolation procedure. Total RNA from each plate well was transferred to a preamplification plate. Fluidigm's 96.96 Dynamic ArrayTM (Fluidigm, Amsterdam, the Netherlands) technology was used for gene expression analyses by quantitative reverse transcription polymerase chain reaction (qRT-PCR, performed by Quintiles/Expression Analysis, Durham, NC)89. Standard TaqManTM Assays (Applied Biosystems/ThermoFisher Scientific, Foster City, CA) were used to assess the expression of 93 genes selected based on their selectivity and sensitivity to important hepatic receptors known to be modulated by environmental chemicals; importance in human hepatocyte functionality; and hepatotoxicity. […]
row,SMILES,outcome
1,Clc1cccc(Cl)c1,inactive
2,O=C(O)C1(c2ccc3c(c2)OC[C@H](Cc2ccc(-c4ccccc4)cc2)[C@H]3O)CCCC1,inactive
3,N#Cc1cccnc1,inactive
4,Oc1c(Cl)cc(Cl)cc1Cl,inactive
5,OCCN(CCO)CCO,inactive
6,CCCCCCCCCCCCc1cccc(S(=O)(=O)O)c1,inactive
7,CC(C)O.CC(C)O.OCCN(CCO)CCO.OCCN(CCO)CCO.[Ti],inactive
8,CC(C)(C)c1ccccc1O,inactive
9,Oc1cc(Cl)c(Cl)cc1Cl,inactive
10,Clc1cccc(Cl)c1Cl,inactive
11,O=C(N[C@H]1CN2CCC1CC2)c1ccc2c(c1)OCCO2,inactive
12,COc1ccccc1N,inactive
